This passage reports inhibition results from PubChem BioAssay AID2315 (National Center for Advancing Translational Sciences (NCATS), 2010).

Hit rate of the full screen: of about 290,000 compounds, about 27,000 (9.3%) were called active. Cut-off read from the data, not from the text of the source: active = inhibition mostly above about 28% (no sharp cut-off); inactive = mostly below about 43%. Only a selection was taken, and actives are over-represented in it overall.

This assay can be described thus: A qHTS for Small Molecule Inhibitors of Shiga Toxin. For inhibition: 0% is about no effect. The conditions noted are these: Vero cells, Shiga toxin protein synthesis inhibition reporter; at 38.7 µM, active compounds read high.
For the compound `CCOC(=O)C1(CCOc2ccccc2)CCN(Cc2ccc(C#CCCO)cc2)CC1`, the inhibition (in general, the relative decrease from the control value, in per cent) was -10.3% (inactive).

`Cc1c(CNCCc2ccccc2)c(C(=O)O)c(C)n1-c1ccccc1`: the inhibition was -0.721% (inactive).

`C/C(=N\NC(=O)c1cccc(N2CCCC2=O)c1)c1ccc(N)cc1`: the inhibition is 38.9% (inactive).

`O=C(CCc1ccccc1)NNC(=O)c1ccc(Br)cc1`: the inhibition was 34.5% (inactive).

As for `Cc1cc(C)nc(S/C=C/C(=O)c2ccccc2)n1`, the inhibition was 159% (active).

On to `CCOC(=O)C1CCN(Cc2nnc(-c3cccc(Br)c3)o2)CC1`, for which the inhibition is -4.47% (inactive).

With `COc1ccccc1-n1c(C)nc2cc(C(=O)NCc3ccc4c(c3)OCO4)ccc21`, the inhibition is 11.2% (inactive).

For `Cc1ccc(C)c(S(=O)(=O)N2CCN(C(=O)Nc3ccccc3)CC2)c1`, the inhibition is 17.4% (inactive).

In the case of `COc1ccccc1CNC(=O)c1ccc(N(C)S(=O)(=O)c2ccc(C)cc2)cc1`, the inhibition was 4.41% (inactive).

For `CN(Cc1cc2cc(F)ccc2[nH]1)Cc1nc(-c2cnccn2)no1`, the inhibition is -4.61% (inactive).

Regarding `O=C(NC1CCCC1)C1CC(=O)N(c2ccc(F)cc2)C1` (centres undefined), the inhibition is -11.9% (inactive).

As to `CCN1CCN(c2sc(S(C)(=O)=O)nc2S(=O)(=O)c2ccc(Cl)cc2)CC1`, the inhibition was -2.05% (inactive).

As for `O=C(NCc1ccccc1Cl)C1CCCO1` (centres undefined), the inhibition was 19.8% (inactive).

`Cc1csc(NC(=S)Nc2cccc(Cl)c2)n1`: the inhibition is 126% (active).

With `CCOc1ccccc1-c1cc(C(=O)N/N=C(\C)c2cccnc2)c2ccccc2n1`, the inhibition was -30.4% (inactive).

Regarding `Cc1ccc(CCN2CC(C(=O)NCCc3ccccc3)CC2=O)cc1` (centres undefined), the inhibition is 16.6% (inactive).

As for `Cc1ccc(NC(=O)C(CC(=O)O)C2CCCO2)c(C)c1` (centres undefined), the inhibition was -1.94% (inactive).

Turning to `CC(C(=O)NCC1CCCCC1)N(C)Cc1cccc(Cl)c1` (centres undefined), the inhibition is 25.2% (inactive).

Turning to `Cc1cc(S(=O)(=O)N2CCOCC2)ccc1OCC(=O)Nc1cccc(C(F)(F)F)c1`, the inhibition is -13.1% (inactive).

Regarding `COc1ccccc1Cc1nc(-c2ccc(C)cc2)no1`, the inhibition is 57.4% (active).

Consider `O=C(CSc1nnnn1C1CCCC1)Nc1ccc2c(c1)OCCO2`, for which the inhibition is 129% (active).

In the case of `CCC(C)NC(=O)c1c(N)n(/N=C/c2cccs2)c2nc3ccccc3nc12` (centres undefined), the inhibition was 107% (active).

As for `CCC(C)(C)NC(=O)CN(C(=O)CCC(=O)Nc1nccs1)c1ccc2c(c1)OCO2`, the inhibition is -6.38% (inactive).

For `COc1ccc(Nc2ncnc3ccc(OC)cc23)cc1`, the inhibition was -8.31% (inactive).

Take `O=C(CCc1ccccc1)Nc1cccc(-c2nnc(-c3ccco3)o2)c1`: the inhibition is 19.4% (inactive).

On to `Cn1c(Nc2ccccc2)cc(=O)n(C)c1=O`, for which the inhibition is -6% (inactive).

As for `CC1CCCCC1NC(=O)CCS(=O)(=O)c1ccc2c(c1)NC(=O)CO2` (centres undefined), the inhibition was 49.7% (inactive).

With `COc1cc(C(=O)NCc2nnc(SCC(=O)c3ccc(Cl)cc3)o2)cc(OC)c1OC`, the inhibition is -10.7% (inactive).

Regarding `O=C(Cn1nc(C(=O)O)c2ccccc2c1=O)Nc1ccc(F)cc1`, the inhibition was -3.59% (inactive).

With `Cc1ccc(NC(=O)C2CC2c2ccccc2)cc1` (centres undefined), the inhibition was 32% (active).

Take `COc1ccc(N(C(=O)c2snc(C(N)=O)c2N)C(C(=O)NC2CCCC2)c2ccc(C)o2)c(OC)c1` (centres undefined): the inhibition was -6.03% (inactive).

Take `O=C(c1cccc(S(=O)(=O)Nc2ccccc2Cl)c1)N1CCN(C(=O)c2ccco2)CC1`: the inhibition was 10.9% (inactive).

`CCC(=O)Nc1cccc(NC(=O)CSc2nnnn2C2CCCC2)c1`: the inhibition was -2.63% (inactive).

Turning to `CSc1ccccc1NC(=O)c1ccc2c(c1)CCN2S(C)(=O)=O`, the inhibition was 38.2% (active).

As for `COC(=O)c1ccc(NC(=O)c2cc3c(CO)cnc(C)c3oc2=Nc2cccc(C(N)=O)c2)cc1`, the inhibition was -1.8% (inactive).

On to `Cn1c(SCc2c(F)cccc2Cl)nnc1-c1cnccn1`, for which the inhibition was 119% (active).

On to `O=C(CN1CCN(c2ccccn2)CC1)NC1CCCCC1`, for which the inhibition was -9.42% (inactive).

With `CCOC(=O)c1ccc(NC(=S)N2CCN(c3ccccn3)CC2)cc1`, the inhibition is -8.31% (inactive).

For `O=C(Nc1cccc(C(=O)N2CCCC2)c1)c1ccccc1`, the inhibition was -3.28% (inactive).

Consider `CCCC[C@]12Cc3cc(OC)c(OC)cc3C(O1)C1=C(CC3(CCCCC3)OC1=O)O2`, for which the inhibition result is “inactive”.

For the compound `COc1cccc(NC(=O)c2ccc(Cn3cc([N+](=O)[O-])cn3)o2)c1`, the inhibition is 12.9% (inactive).

As for `Cc1ccc(Cn2ccc(NC(=O)c3cc(C(C)C)on3)n2)cc1`, the inhibition is 84.3% (active).

With `CC(C)(C)OC(=O)N1CCC(C(=O)NNC(=O)c2ccc(Cl)cc2Cl)CC1`, the inhibition was 5.93% (inactive).

Regarding `CC(=N\NC(=O)c1cc(Br)ccc1O)/C(=N/O)C(=O)Nc1ccccc1`, the inhibition is 27.5% (inactive).

For `Cc1ccc(Cn2c(C)c3cnn(CC(=O)NCc4ccccn4)c(=O)c3c2C)cc1`, the inhibition was -6.49% (inactive).

Regarding `CCOc1ccc(CN2CCN(Cc3c[nH]c4ccccc34)CC2)cc1`, the inhibition is -7.52% (inactive).

For the compound `Cc1ccc(NC(=O)c2ccc(CSc3ncnc4nc[nH]c34)cc2)c(C)c1`, the inhibition is 39% (inactive).

Consider `CS(=O)(=O)N1CCN(CC(=O)NC2CCCC2)CC1`, for which the inhibition was -2.76% (inactive).

In the case of `COc1ccc2oc(=O)c(C(=O)NCc3ccccn3)cc2c1`, the inhibition is 24.7% (inactive).

With `COCC1CCCN(Cc2nc(-c3ccc4c(c3)OCO4)no2)C1` (centres undefined), the inhibition was 53.7% (active).

Turning to `CC(C)c1ccccc1OCC(O)CN(CC(O)COc1cccc2ccccc12)C(C)C` (centres undefined), the inhibition was -14.8% (inactive).

Turning to `COc1cccc(/C=N/Nc2ncc(C(F)(F)F)cc2Cl)c1O`, the inhibition was -37.7% (active).

Take `COc1cccc(/C=N/NC(=O)c2[nH]nc3c2CCc2ccccc2-3)c1O`: the inhibition was 12.7% (inactive).

For the compound `O=C(Nc1ccc(-c2nnc(-c3ccccc3)o2)cc1)C1CCCO1` (centres undefined), the inhibition was 93.5% (active).

In the case of `O=C(/C=C/c1ccc(Cl)cc1Cl)NCc1ccco1`, the inhibition was 94.1% (active).

On to `Cc1ccc(-c2cc(C(=O)N3CCc4ccccc4C3)no2)cc1`, for which the inhibition was 46.6% (active).

Regarding `O=C(CSc1nnnn1C1CCCC1)N1CCCCC1`, the inhibition was 110% (active).

On to `CC(=O)OCCN(CCCn1c(-c2ccncc2)nc2ccccc21)c1nc(-c2ccc(C)cc2)cs1`, for which the inhibition was -1.86% (inactive).

For `COc1ccc(C(=O)N(C)CC(O)c2ccccc2)cc1OC1CCN(C(C)=O)CC1` (centres undefined), the inhibition was -21% (inactive).

As to `COc1ccc(C2CC(c3cccs3)=NN2c2ccc(F)cc2)cc1OC` (centres undefined), the inhibition was 26.5% (inactive).

Regarding `O=C(/C=C/c1ccco1)NC(=S)N1CCCCC1`, the inhibition is 47.5% (active).

For the compound `Cc1nn(-c2ccccc2)c(C)c1C(=O)OCC(=O)NC(=O)NC1CCCCC1`, the inhibition is -5.78% (inactive).

With `CC(C)C[C@H](NC(=O)C1CC(=O)N(c2ccc3c(c2)OCCO3)C1)C(=O)NC1CCCC1` (some centres undefined), the inhibition is -4.71% (inactive).

Take `Cn1cc(CNC(=O)c2ccc(OC3CCN(Cc4ccccn4)CC3)cc2)cn1`: the inhibition is 4.02% (inactive).

Turning to `COC(=O)c1ccc(C(=O)OC)c(NC(=S)N2CCN(c3ccc(F)cc3)CC2)c1`, the inhibition is -8.17% (inactive).

Consider `NC(=O)N/N=C\c1cccs1`, for which the inhibition is 17.5% (inactive).

`CC(=O)Nc1ccc(S(=O)(=O)N2CCC(C(=O)NC3CC3)CC2)cc1`: the inhibition was -3.15% (inactive).

Consider `COc1ccc(CNc2nc3c(c(=O)[nH]c(=O)n3C)n2Cc2ccccc2)cc1`, for which the inhibition is -4.35% (inactive).

On to `COC(=O)c1cc(C)sc1NC(=O)CC1Nc2ccccc2NC1=O` (centres undefined), for which the inhibition was 46.2% (inactive).

For `CCc1cccc(CC)c1NC(=S)Nc1ccc2cn[nH]c2c1`, the inhibition was -6.34% (inactive).

Regarding `O=C1/C(=C/c2ccc(F)cc2)SC(=S)N1CCCC(=O)N1CCCCC1CCO` (centres undefined), the inhibition was -4.46% (inactive).

Take `COc1ccc(CN(C)C(=O)Cc2c[nH]c3ccccc23)c(OC)c1OC`: the inhibition is -4.06% (inactive).

With `COc1ccc(CCNC(=O)CSc2nnc(CNC(=O)c3cccs3)o2)cc1OC`, the inhibition was -18.8% (inactive).

`O=C(NCc1ccccc1)C(=O)NCC1OCCN1S(=O)(=O)c1ccc(Br)cc1` (centres undefined): the inhibition is 3.85% (inactive).

For `N=C1C(c2nc3ccccc3[nH]2)=C(O)CN1NC(=O)c1c[nH]c2ccccc12`, the inhibition was -8.44% (inactive).

For `COc1ccc(CCNC(=O)C(=O)NCC2OCCN2S(=O)(=O)c2ccc(F)cc2)cc1OC` (centres undefined), the inhibition was 2.97% (inactive).

Consider `COc1ccc(Nc2nc(-c3cccnc3)nc3ccccc23)cn1`, for which the inhibition is -3.47% (inactive).

As for `COc1ccc2oc(N)c(C=O)c(=O)c2c1`, the inhibition is 63.7% (inactive).

Turning to `COC(=O)c1ccc(CN2C(=O)NC(c3ccccc3)(c3ccccc3)C2=O)o1`, the inhibition was 21.7% (inactive).

With `Cc1ccc(-c2csc(NNC(=O)c3ccccc3)n2)cc1`, the inhibition was 1.14% (inactive).

For the compound `O=C(/C=C/c1ccc2c(c1)OCO2)NCc1ccc(F)cc1`, the inhibition is 26.5% (inactive).

In the case of `Cc1ccc(C(=O)c2c(NC(=O)c3ccncc3)sc3c2CCCC3)cc1`, the inhibition was -0.844% (inactive).

For `O=C(O)CSc1nnc(-c2ccc3c(c2)OCO3)n1-c1ccccc1`, the inhibition is 37% (inactive).

As to `CCOC(=O)c1cccc(NS(=O)(=O)c2c(C(=O)N3CCCCCC3)c(C)n(C)c2C)c1`, the inhibition was -9.67% (inactive).

Consider `O=Cc1c(NCCCN2CCCC2=O)c2ccccc2[nH]c1=O`, for which the inhibition is 7.22% (inactive).

As to `Cc1cccc(NC(=O)c2nnn(-c3cccc(C(F)(F)F)c3)c2N)c1`, the inhibition is 31.4% (inactive).

For the compound `Cc1ccc(Nc2nc(C)cc(C)c2C(N)=O)cc1`, the inhibition is -8.95% (inactive).

For the compound `COc1ccccc1C(=O)Nc1cccc(C(=O)N2CCOCC2)c1`, the inhibition is -11.1% (inactive).

In the case of `COc1ccc([N+](=O)[O-])cc1N(CC(O)CN(CC(C)C)CC(C)C)S(=O)(=O)c1ccc(C)cc1` (centres undefined), the inhibition is 12.3% (inactive).

Take `COc1nc(NCc2ccc(Cl)cc2)nc(OC)n1`: the inhibition was 45.3% (inactive).

As for `COc1cc(NC(=O)Nc2ccc(C)cc2)cc([N+](=O)[O-])c1`, the inhibition is -2.21% (active).

As for `Cn1c(=O)n(C)c2cc(S(=O)(=O)Nc3ccc(F)cc3)ccc21`, the inhibition is 0.488% (inactive).

As to `O=C(c1cccnc1)N1CCN(S(=O)(=O)c2cccs2)CC1`, the inhibition is -10.5% (inactive).

`COc1ccccc1NC(=O)CN(c1ccccc1OC)S(=O)(=O)c1ccccc1`: the inhibition is -1.35% (inactive).

Consider `COc1cccc(CC(=O)Nc2ccc(-c3csc(C)n3)cc2)c1`, for which the inhibition is 28.8% (active).

With `Oc1cccc2ccc(/C=C/c3ccc(Br)s3)nc12`, the inhibition is 112% (active).

As for `CCCCc1ccc(NC(=S)N2CCCC(CO)C2)cc1` (centres undefined), the inhibition is 87.2% (active).

`O=C(Nc1cccc(OC(=O)N2CCCCC2)c1)N1CCOCC1`: the inhibition was -5.26% (inactive).

With `C[C@H](NC(=O)C1CC(=O)N(c2ccc3c(c2)OCCO3)C1)C(=O)N1CCC(C(=O)O)CC1` (some centres undefined), the inhibition is -10.9% (inactive).
